# Bioassay records (PubChem)
# phage Ecoli inh = E. coli growth loss with phage present. inhibition, % at 11.9 µM. growth absorbance. 360,000 tested, 0.26% active; in the data active = inhibition above about 11%
# Tat transport = blocks Tat-dependent protein export in E. coli. E. coli MC4100 TorA-mCherry Tat export, fluorescence. inhibition, % at 10 µM. 340,000 tested, 0.036% active. AID 488895;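 active = mean replicate inhibition at least 50% and at least half of replicates individually reaching 50%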;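 also: exported cargo escapes ClpAP degradation while cytoplasmic cargo is degraded and loses fluorescence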
# E coli growth-1 = E. coli growth inhibition; Escherichia coli growth, OD600, 23 h; active compounds read low; OD600 absorbance (no concentration beside the values); 330,000 tested, 0.21% active;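 active = OD600 absorbance below the run mean of sample wells minus 3.6 SD, in any replicate, cut at about 0.56 in these data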
# AddAB inh = less growth of phage-infected E. coli with AddAB. E. coli expressing H. pylori AddAB, absorbance growth. inhibition, % at 11.9 µM. 330,000 tested, 0.29% active; in the data active = inhibition above about 12%
# E coli growth-2 = counter-screen for AddAB inhibitors: E. coli growth inhibition; AID 449728; 330,000 tested, 0.27% active; E. coli V3065 growth, OD600 absorbance, 18 h; inhibition, % at 11.9 µM;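 active = inhibition above the campaign's mean inhibition across all tested compounds plus 3 SD, cut at about 9.9% in these data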;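 also: uninfected addAB+ strain grown without phage in ampicillin broth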
# RecBCD conf = growth loss of phage-infected V66 E. coli, RecBCD confirmation screen | shares compounds with phage Ecoli inh | E. coli V66 + T4 2- phage, growth OD | inhibition, % at 11.9 µM | 890 tested, 45% active | AID 651982;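 active = mean inhibition over triplicates exceeding the hit threshold derived in the original primary screen, cut at about 11% in these data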
# Ecoli viability = counter-screen for RecBCD inhibitors: inhibitors of bacterial viability; shares compounds with phage Ecoli inh; E. coli viability, absorbance (OD) growth; inhibition, % at 11.9 µM; 890 tested, 29% active; AID 651983; in the data active = inhibition above about 20%;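 also: E. coli strain V66 grown with compound alone and no phage infection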
# AddAB counter = growth loss of phage-infected AddAB E. coli, RecBCD counter-screen. shares compounds with phage Ecoli inh. E. coli expressing H. pylori AddAB + T4 phage, OD growth; gene 2 mutant T4, recBCD-deleted host. inhibition, % at 11.9 µM. 890 tested, 45% active. AID 651984;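 active = mean inhibition above the solvent-only control wells' mean plus 3 SD, cut at about 22% in these data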;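 also: higher means less bacterial growth from phage killing when AddAB is blocked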
# A number is an active result; . = inactive; / = not tested or not shown. Sampled rows, rich in hits. Any-hit rate of the full collection: about 0.5%.
SMILES,phage Ecoli inh,Tat transport,E coli growth-1,AddAB inh,E coli growth-2,RecBCD conf,Ecoli viability,AddAB counter
O=[N+]([O-])c1ccc2c(c1)oc1ccccc12,.,.,.,.,.,/,/,/
COc1ccc(C)cc1N=Nc1ccc(O)c2ncccc12,18,.,.,/,/,.,.,.
CN(C)c1ccc(-c2cc(O)c3ncccc3c2)cc1,14,.,/,.,11,.,.,.
Cc1cc(C(=O)NN=C2CCCC(=O)C2)c(C)o1,/,/,.,/,/,/,/,/
CCN1C(=O)C2C(c3ccc(C)cc3)N3C(=O)N(c4ccc(C(F)(F)F)cc4)C(=O)[C@@]3(CC(C)C)C2C1=O (stereo partly drawn),/,/,.,/,/,/,/,/
Cc1ccccc1Cn1c(CN2CCN(C(=O)c3ccco3)CC2)nc2c1c(=O)n(C)c(=O)n2C,97,.,.,.,.,.,.,.
COc1ccccc1C(=O)NC(CCSC)C(=O)NNC(=O)c1ccccc1O (stereo not drawn),11.7,.,.,.,.,.,.,.
O=C(NN=Cc1ccc(Cl)c(Cl)c1)c1ccc2nc[nH]c2c1,/,/,.,/,/,/,/,/
COc1cccc(-c2cnc(C(O)c3cccc(OC)c3)[nH]2)c1 (stereo not drawn),11,/,/,/,/,.,.,.
O=C(Nc1ccccc1)Nc1cc(OCC(F)(F)F)cc(OCC(F)(F)F)c1,15.7,.,.,/,/,.,.,.
CCCCCCn1cc(C(=O)O)c(=O)c2cc(F)c(N3CCN(C)CC3)cc21,/,.,.,.,.,/,/,/
CC[C@]12C(=O)N(C)CC(C3C(=O)N(C)C(=O)C31)N2C(=O)c1ccc(Cl)cc1 (stereo partly drawn),/,/,.,/,/,/,/,/
CC(C)(C)/C(O)=C(/C#N)c1nc2ccccc2[nH]1,.,.,/,.,.,/,/,/
CCOc1ccc2oc(C(=O)O)c(C)c2c1,.,.,.,.,.,/,/,/
Cc1noc(C)c1COC(=O)c1cc(S(=O)(=O)N2CCOCC2)ccc1Cl,.,.,.,.,.,/,/,/
CC(=NNC(=S)N1CCCCC1)c1ccccn1,.,/,/,/,/,/,/,/
CON=C(CS(=O)(=O)c1ccc(Br)cc1)c1ccc(OC)cc1,/,/,.,/,/,/,/,/
CCSCCc1nnc(NC(=O)Nc2cccc(C(F)(F)F)c2)s1,11.0,.,.,.,.,.,.,.
CC(C)Nc1ccc(Nc2ccnc3cc4ccccc4cc23)cc1,.,.,.,.,.,/,/,/
Cc1ccc(-c2cnc(C(O)c3cc(C)cc(C)c3)[nH]2)cc1 (stereo not drawn),17,/,/,/,/,11,.,.
O=C1c2ccccc2C(=O)c2c1ccc(O)c2O,15,.,/,/,/,.,.,.
O=C(c1ccc(NC2=NC3CS(=O)(=O)CC3S2)cc1)N1CCN(Cc2ccccc2)CC1 (stereo not drawn),12.7,.,.,.,.,.,.,.
S=C(NCc1ccccn1)NN=Cc1ccccn1,18,.,/,/,/,14,.,.
COc1ccc(S(=O)(=O)N(C)CC2Oc3c(NC(=O)Nc4ccc5c(c4)OCO5)cccc3C(=O)N(C(C)CO)CC2C)cc1 (stereo not drawn),/,/,.,/,/,/,/,/
CC(=NNC(=O)c1ccc2nc[nH]c2c1)c1ccc([N+](=O)[O-])cc1,/,/,.,/,/,/,/,/
SMILES,phage Ecoli inh,Tat transport,E coli growth-1,AddAB inh,E coli growth-2,RecBCD conf,Ecoli viability,AddAB counter
CC(=O)c1ccc(NC(=O)Nc2cccc(Cl)c2)cc1,11,.,0.51,.,.,.,.,.
O=[N+]([O-])c1ccc(N/N=C/c2ccc(O)c(O)c2O)c(S(=O)(=O)N2CCOCC2)c1,11,.,/,/,/,.,.,.
Cc1ccc(C(=O)NC(C)CN2C3=NCC(C(C)C)N3CC2Cc2ccc(O)cc2)cc1Br (stereo not drawn),/,/,.,/,/,/,/,/
COc1ccc(C2CC(=O)C=C(c3cc(C=O)ccc3OC)C2)cc1OC (stereo not drawn),/,/,.,/,/,/,/,/
O=C(Nc1ccc(Cl)cc1)c1cc2c(cc1O)[nH]c1ccccc12,12,.,0.17,.,10,.,.,.
C=Cc1cnc([N+](=O)[O-])n1C,28.5,/,/,/,/,19.0,21.4,97.2
CCN(C(=O)C1CCN(c2nc(-c3ccc(OC)cc3)no2)CC1)c1ccccc1,.,.,.,.,.,/,/,/
COC(=O)c1ccc(NC(=O)Nc2cccc(F)c2)cc1,11.6,.,.,.,.,.,.,.
COc1ccc(CNc2ncnc3c2[nH]c2ccccc23)cc1,.,/,/,.,.,/,/,/
Cc1noc(NS(=O)(=O)c2ccc(NC(=O)C(C)(C)C)cc2)c1C,.,.,.,.,.,/,/,/
Cc1noc(C)c1NC(=O)N(C)CC1Oc2ccc(NC(=O)CCC(F)(F)F)cc2C(=O)N(C(C)CO)CC1C (stereo not drawn),/,/,.,/,/,/,/,/
CCN(CC)c1ccc(C(=O)NNC(=O)CCl)cc1,.,.,/,.,.,/,/,/
O=C(Nc1cccc(Cl)c1)Nc1nnc(-c2ccncc2)s1,13,.,.,.,.,.,.,.
CC[n+]1c(/C=C/c2ccc(OC)c(OC)c2)ccc2ccccc21,.,.,.,.,.,/,/,/
COc1ccc(CC(=O)NCC(=O)NN=Cc2c[nH]c3ccccc23)cc1,/,/,.,/,/,/,/,/
O=C(CON=Cc1ccccc1OC(F)F)NCc1cccs1,/,/,.,/,/,/,/,/
Cc1cc(C)nc(NS(=O)(=O)c2ccc(NC(=O)Cn3c(=O)oc4ccccc43)cc2)n1,.,.,.,.,.,/,/,/
Cc1ccc2c(c1)S/C(=C\c1cccc[n+]1C)N2CCO,.,.,.,.,.,/,/,/
Cc1cc(C(O)c2ncc(-c3ccc(Oc4ccccc4)cc3)[nH]2)ccc1F (stereo not drawn),11,/,/,/,/,.,.,.
COc1ccc(C(=O)Nc2ccc(S(=O)(=O)N3CCOCC3)cc2)cc1,12,/,.,.,.,.,.,.
CN(C)c1ccc(Sc2ccc3nc(N)nc(N)c3c2)cc1,98.5,/,/,/,/,64.0,67.6,82.1
Oc1c(I)cc(Cl)c2cccnc12,32,.,0.12,31,44,43,49,40
CO/N=C(\C(=O)N[C@@H]1C(=O)N2C(C(=O)O)=C(COC(N)=O)CS[C@H]12)c1ccco1,63,.,/,.,.,93,98,81
COc1ccc(C2C=CCN(C(=O)C3CCCC3)C(C)C(=O)N2Cc2ccc(F)cc2)cc1 (stereo not drawn),/,/,.,/,/,/,/,/
O=c1c2c(-c3ccccc3)csc2ncn1N=Cc1ccc(O)c([N+](=O)[O-])c1,/,/,.,/,/,/,/,/
Cc1ccc(Cn2c(NN=Cc3ccncc3)nc3c2c(=O)n(C)c(=O)n3C)cc1,/,/,.,/,/,/,/,/
Cc1ccc(CC(=O)Nc2ncc([N+](=O)[O-])s2)cc1,13,.,.,.,.,.,.,.
Cc1cc(NS(=O)(=O)c2ccc(NC(=S)Nc3ccc(Cl)cc3C)cc2)no1,12.4,.,.,.,.,.,.,.
